About 380 (0.12%) of roughly 310,000 compounds were called active. The sample holds actives, similar compounds and a random draw of the others, so the mix is not that of the screen.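 The calls were made as follows: active = B-score of the integrated fluorescence ratio above library mean plus 3 SD, and starting fluorescence ratio within library mean plus 5 SD; inactive = the rest.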
What follows are molecules tested against Short transient receptor potential channel 6 (Mus musculus) (UniProt Q61143) (assay: small molecules opening TRPC6 cation channel – cell-based, HEK293, membrane potential dye, primary screen (AID 2550;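 also: higher score means more depolarization so channel activation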)). Settings: HEK293-TRPC6 membrane potential dye fluorescence, at 10 µM; hits give high values.
Sequence of Short transient receptor potential channel 6 (Mus musculus) (Q61143 whole entry, looked up): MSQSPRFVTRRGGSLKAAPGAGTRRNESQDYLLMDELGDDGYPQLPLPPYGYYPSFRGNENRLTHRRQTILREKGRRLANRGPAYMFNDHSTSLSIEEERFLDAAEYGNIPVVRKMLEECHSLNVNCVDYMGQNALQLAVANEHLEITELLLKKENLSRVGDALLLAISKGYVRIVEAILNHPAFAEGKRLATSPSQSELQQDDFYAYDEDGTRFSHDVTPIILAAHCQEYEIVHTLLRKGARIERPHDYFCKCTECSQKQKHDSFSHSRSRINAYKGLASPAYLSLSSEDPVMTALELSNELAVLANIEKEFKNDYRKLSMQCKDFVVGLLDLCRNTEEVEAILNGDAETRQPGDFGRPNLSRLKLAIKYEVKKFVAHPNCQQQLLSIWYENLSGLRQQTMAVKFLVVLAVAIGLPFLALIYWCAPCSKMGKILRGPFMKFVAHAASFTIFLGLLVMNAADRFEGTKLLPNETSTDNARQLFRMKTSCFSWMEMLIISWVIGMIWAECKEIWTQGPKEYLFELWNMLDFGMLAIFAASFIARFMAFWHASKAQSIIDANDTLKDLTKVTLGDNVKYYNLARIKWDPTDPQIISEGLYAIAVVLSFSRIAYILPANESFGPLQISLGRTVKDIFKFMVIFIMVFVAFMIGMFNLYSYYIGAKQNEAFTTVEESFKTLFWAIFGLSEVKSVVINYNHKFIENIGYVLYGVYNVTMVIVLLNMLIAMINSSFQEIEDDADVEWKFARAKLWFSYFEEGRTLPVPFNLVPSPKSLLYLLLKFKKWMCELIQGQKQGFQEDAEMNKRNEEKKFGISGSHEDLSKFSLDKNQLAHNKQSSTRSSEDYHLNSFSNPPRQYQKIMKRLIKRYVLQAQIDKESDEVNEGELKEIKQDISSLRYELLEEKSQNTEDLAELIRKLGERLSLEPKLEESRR

SMILES | B-score
O=C(CN1C(=O)NC2(CCCCC2)C1=O)NCCc1c[nH]c2ccccc12 | inactive
CC(=O)Nc1ccc(NC(=O)COc2ccc(S(=O)(=O)NC(C)c3ccccc3)cc2)cc1 (configuration not stated) | inactive
COc1cccc2c1CCC(NC(C)=O)C2=O (configuration not stated) | inactive
CN(C)c1ccnc2sc(C(=O)c3ccccc3)c(N)c12 | inactive
O=C(O)CC(Cn1cnnn1)c1ccccc1 (configuration not stated) | inactive
COc1cccc(CNC(=O)C2CC(=O)N(C3CCCCCCC3)C2)c1 (configuration not stated) | inactive
CCCN(CCc1ccccc1)C1CCc2c(O)cccc2C1 (configuration not stated) | 16.8 (active)
CCC(=O)c1ccc(OCC(=O)OCC(=O)NC2CCCCCC2)cc1 | inactive
CN1CCN(c2cc3c(cc2F)c(=O)c(C(=O)O)cn3CCF)CC1 | inactive
O=C(NNc1ccccc1Cl)C(O)(c1cccc(C(F)(F)F)c1)c1cccc(C(F)(F)F)c1 | inactive
O=C1CC2(CC(c3ccc(Cl)cc3)=NO2)C(=O)N1c1ccccc1 (configuration not stated) | inactive
Cc1nc2c(-c3ccc(F)cc3)c(C)nn2c(C)c1CCC(=O)NCc1ccco1 | inactive
Cc1ccc(C)c(-c2nnc(NC(=O)CS(=O)(=O)c3ccccc3)o2)c1 | inactive
Cc1cc(C)nc(SC(C)C(=O)N/N=C/c2cccs2)n1 (configuration not stated) | inactive
Cc1ccc(NC(=O)C2CCN(S(=O)(=O)c3ccc4c(c3)NC(=O)CO4)CC2)cc1C | inactive
CC(C)(C)NCc1cc(Br)ccc1OC1CCCC1 | inactive
O=C(COc1ccccc1)Nc1nonc1NC(=O)COc1ccccc1 | inactive
O=C(N/N=C/c1ccc(Cl)c(Cl)c1)c1ccc2nc[nH]c2c1 | inactive
O=C(NCCNc1ccccc1[N+](=O)[O-])c1ccccc1F | inactive
Cc1cccc(NC(=O)Nc2ccc3c(c2)OCO3)n1 | inactive
CCC1OC(c2ccc([N+](=O)[O-])cc2)=Nc2ccccc21 (configuration not stated) | inactive
COc1ccc(NC(=O)CS(=O)(=O)c2ccccc2)cc1 | inactive
O=C(CC1C(=O)NCCN1C(=O)c1ccc([N+](=O)[O-])cc1)Nc1cccc(Cl)c1 (configuration not stated) | inactive

SMILES | B-score
CCOC(=O)c1sc2nc(CSc3ccccc3)[nH]c(=O)c2c1C | inactive
Nc1ccc(SCCN2C(=O)c3ccccc3C2=O)cc1 | inactive
COc1ccc(NC(=S)N2CCC(NC(=O)c3cccc(F)c3)CC2)cc1 | inactive
Nc1c(C(=O)c2cccs2)sc2nsc(SCCN3CCCCC3)c12 | 19.2 (active)
CCOC(=O)c1sc2nc(CSCC(=O)OCc3ccc(C(=O)OC)o3)[nH]c(=O)c2c1C | 18.9 (active)
CN1C(CC(=O)Nc2ccc(Br)cc2)c2ccccc2CC1(C)C (configuration not stated) | inactive
O=C(Nc1ccccc1Cl)c1ccccc1S(=O)(=O)c1ccccc1[N+](=O)[O-] | inactive
Cc1cc(Nc2ccc(C(=O)N3CCCCC3)cc2)c2cccc(C)c2n1 | inactive
CCc1ccc(C2C(C#N)=C(N)N(N3CCOCC3)C3=C2C(=O)CC(C)(C)C3)s1 (configuration not stated) | inactive
C=CCc1ccc(OCCOc2cccc(/C=N/n3cnnc3)c2)c(OC)c1 | inactive
O=C(CN1C2=NCCN2c2ccccc21)c1cccs1 | inactive
CC(=O)c1c(N2CCN(c3ccc(F)cc3)CC2)nc(=S)n(-c2ccccc2)c1C | inactive
COc1nc(N(C)C)nc(N2CC(=O)N(CCNS(=O)(=O)c3ccc(C)cc3)C2=N)n1 | inactive
O=C(NCc1ccccc1)C(c1ccco1)N(C(=O)c1csnn1)c1ccccc1F (configuration not stated) | inactive
CCc1ccccc1OCC(=O)Nc1ccc2c(c1)OCCO2 | inactive
COc1cc2c(cc1OC)C(C(=O)NCc1ccco1)C1c3ccccc3CCN1C2=O (configuration not stated) | inactive
COc1cccc(OC)c1C(=O)Nc1c(C(=O)N2CCN(c3ccccn3)CC2)oc2ccccc12 | inactive
CCO[C@@H]1OC(C(=O)NC2CC2)=C[C@H](C)[C@H]1CCCO | inactive
Cc1ccc(CNC(=O)c2ccccc2CCc2ccccc2)cc1 | inactive
Cn1c(SCC(=O)Nc2ccc(Cl)cc2)nc(O)cc1=O | inactive
CCOC(=O)/C(N=Nc1cc(C(=O)O)cc(C(=O)O)c1)=C(\O)CCl | inactive
CCOC(=O)C1=C(O)/C(=C/c2cc(C)n(-c3ccccc3)c2C)N=C1C | inactive
COC(=O)c1ccc(NC(=O)CSc2nnc(CNc3ccc(OC)cc3)n2C)cc1 | inactive

SMILES | B-score
COc1cc(CNCCN(C)C)ccc1OCc1c(F)cccc1Cl | 12.5 (active)
CCn1cc(/C=C2/SC(=S)NC2=O)c(C)n1 | inactive
O=C(COc1ccc2ccc(=O)oc2c1)NCC(O)c1ccccc1 (configuration not stated) | inactive
O=C(NCCS(=O)(=O)NCc1ccc(Cl)cc1)c1ccccc1 | inactive
CCC(C(=O)OC)n1cnc2scc(-c3ccc(C)cc3)c2c1=O (configuration not stated) | inactive
CCOC1CCCCC1NS(=O)(=O)c1ccc(Cl)cc1 (configuration not stated) | inactive
CCOCCN(C=O)c1cccc(OC)c1 | inactive
COc1ccc(CCC(=O)c2ccc(OC)cc2)cc1 | inactive
CC(=O)N/C(=C/c1ccc(Cl)cc1)C(=O)NCCc1c[nH]c2ccccc12 | inactive
CN1CCN(/N=C/c2ccc(-c3ccc([N+](=O)[O-])cc3)o2)CC1 | 16.2 (active)
CCOC(=O)c1sc2nc(C)[nH]c(=O)c2c1C | inactive
Nc1[nH][nH]c(=O)c1N=Nc1ccc2c(c1)OCO2 | inactive
COc1cccc(C2c3[nH]c4ccccc4c3CCN2Cc2cccc(C)n2)c1 (configuration not stated) | inactive
CC1(C)OC(=O)C(=CSc2ccc(C(C)(C)C)cc2)C(=O)O1 | inactive
Cc1ccccc1-n1nnnc1SCCCC(=O)c1ccc(F)cc1 | inactive
CCCN(CCC)c1nc2c(C)cccn2c(=O)c1/C=C1/SC(=S)N(Cc2ccco2)C1=O | inactive
CCCCNC(=O)N1CCN(S(C)(=O)=O)CC1 | inactive
COc1ccc(-n2cc(-c3ccccc3)c3c(=S)nc[nH]c32)cc1 | inactive
Cc1cccc(CCNS(=O)(=O)c2ccc3c(c2)NC(=O)CO3)c1 | inactive
COc1cc(OC)c(C2=NOC(C(=O)Nc3c(C)n(C)n(-c4ccccc4)c3=O)C2)cc1Cl (configuration not stated) | inactive
O=C1/C(=C\c2ccsc2)NC(=S)N1c1ccccc1 | inactive

From PubChem BioAssay AID2550 (Johns Hopkins Ion Channel Center, 2010)
